# Measurements published in the supplement of paper PMC6805474.
# How the values were obtained:
# [1] = tested on: Schistosoma mansoni schistosomula (LE); experiment: XTT viability relative to DMSO control; higher = more viable (less active); details: 72 h; 10 µM
# Procedure: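 XTT/PMS was then added for a further 24 h (72 h total) and A450 was read. % viability = (sample - heat-killed control)/(DMSO control - heat-killed control) x 100, from duplicate wells in two independent experiments.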
# [2] = tested on: Schistosoma mansoni schistosomula (NMRI); experiment: phenotypic severity score (0-4); higher = more antischistosomal effect, active = 2 or more; details: 10 µM
# [3] = tested on: Schistosoma mansoni schistosomula (Liberian); experiment: drug effect (1 - score/DMSO control score) (fraction); higher = more antischistosomal effect, active = 0.5 or more; extreme values may be limits of the assay; details: 10 µM
# How it was run: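 Drug effect was calculated by comparing the mean score of the test wells with the mean score of the DMSO wells, and any negative value was set to zero. Duplicate wells of 50 Liberian-strain S. mansoni schistosomula, mechanically transformed from cercariae and pre-incubated at least 12 h, received 10 µM compound in Medium 199 with 5% FCS at 37 °C, 5% CO2, with 0.1% DMSO in the comparison wells. Visual scoring at 10× took place at 24, 48 and 72 h on a quarter-point scale from 3 (normal) to 0 (dead), and a plate counted only if its DMSO wells averaged at least 2.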
# 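Wherever phenotypic severity score (0-4) is given: visual microscopic scoring of shape, motility and density changes versus 0.5% DMSO solvent controls, one point per descriptor, degeneracy or death scored 4, mean of duplicate wells.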
Compound,XTT viability [1],phenotypic severity score ([2]; 24 h),phenotypic severity score ([2]; 48 h),phenotypic severity score ([2]; 72 h),drug effect ([3]; 24 h),drug effect ([3]; 48 h),drug effect ([3]; 72 h)
O=C(c1[nH]nc2c1CCCC2)N1CCN(Cc2ccc3c(c2)OCO3)CC1,89.6%,0 (inactive),0 (inactive),0 (inactive),0.0909 (inactive),0.25 (inactive),0.236 (inactive)
Nc1ncc(-c2ccc(C(F)(F)F)nc2)cc1-c1ccc(C(F)(F)F)nc1,79.3%,0 (inactive),0 (inactive),0 (inactive),0.182 (inactive),0.15 (inactive),0.127 (inactive)
CC(C)(C)C(=O)N(CCCCCCN1C[C@H](O)[C@@H](O)[C@H](O)[C@H]1CO)C1CCCCCC1,122%,0 (inactive),2 (active),4 (active),0.25 (inactive),0.556 (active),1 (active)
O=C(C1CCN(c2nnc(-n3cccc3)s2)CC1)N1CCC(Cc2ccccc2)CC1,103%,1 (inactive),1 (inactive),0 (inactive),0.0526 (inactive),0.111 (inactive),< 0 (inactive)
Brc1c(-c2ccc3c(c2)OCO3)nc2ncccn12,99.9%,0 (inactive),0 (inactive),0 (inactive),0.182 (inactive),0.2 (inactive),0.127 (inactive)
CCCCN(CCCC)c1c(C#N)cc(S(=O)(=O)Nc2ccccc2)cc1C#N,40.5%,0 (inactive),0 (inactive),0 (inactive),0.15 (inactive),0.135 (inactive),0.273 (inactive)
COc1ccc(C(=N)N)cc1-c1cn(-c2ccc(C(=N)N)cc2)nn1,69.3%,0 (inactive),0 (inactive),0 (inactive),0.05 (inactive),0.0811 (inactive),0.0909 (inactive)
Cc1nc(-c2cccc(NCc3ccccc3)c2)[nH]c1C,104%,0 (inactive),0 (inactive),0 (inactive),0.1 (inactive),0.111 (inactive),0.25 (inactive)
CC(=O)N1CCc2cc3nc(C)cc(C)c3cc21,112%,0 (inactive),0 (inactive),0 (inactive),0.2 (inactive),0.111 (inactive),0.0625 (inactive)
CNC1C(OC2C(OC3C(O)C(O)C(NC(=N)N)C(O)C3NC(=N)N)OC(C)C2(O)C=O)OC(CO)C(O)C1O (configuration not stated),93%,0 (inactive),0 (inactive),0 (inactive),0.182 (inactive),0.1 (inactive),0.0727 (inactive)
Cc1cc(Nc2ccncc2)n2nc(C)c(-c3ccccc3Cl)c2n1,64.9%,0 (inactive),0 (inactive),0 (inactive),0.1 (inactive),0.135 (inactive),0.167 (inactive)
Cc1cc(OCC(=O)Nc2ccc(C(C)C)cc2)n(C)c(=O)c1C#N,82.3%,0 (inactive),0 (inactive),0 (inactive),0.1 (inactive),0.0556 (inactive),< 0 (inactive)
COc1cc(NC(=O)Cc2nn(C)c(=O)c3ccccc23)ccc1Cl,104%,0 (inactive),0 (inactive),0 (inactive),0.105 (inactive),0.111 (inactive),0.0625 (inactive)
O=C(c1ccco1)N(CCCn1ccnc1)c1nc2c(Cl)cccc2s1,46.4%,0 (inactive),0 (inactive),0 (inactive),0.0909 (inactive),0.4 (inactive),0.4 (inactive)
Cc1ccc(S(=O)(=O)n2cc(-c3ccnc(N)c3)c3cc(Br)cnc32)cc1,4.55%,2 (active),3 (active),3 (active),0.45 (inactive),0.568 (active),0.515 (active)
Cc1ccccc1CN1CCC(O)(c2ccc(Cl)c(C(F)(F)F)c2)CC1,71.1%,2 (active),0 (inactive),1 (inactive),0.1 (inactive),0.0556 (inactive),0.188 (inactive)
O=C(Nc1ccc(C(F)(F)F)c(C(F)(F)F)c1)c1cc(Cl)ccc1O,35.4%,4 (active),4 (active),4 (active),1 (active),1 (active),1 (active)
O=C(Nc1ccc(F)c(-c2nc3cc(-c4ccccc4)cnc3[nH]2)c1)N1CCCC1,111%,0 (inactive),4 (active),4 (active),0.676 (active),0.667 (active),0.875 (active)
COc1cc(C2=NCCN2)ccc1-n1cc(-c2cccc(C3=NCCN3)c2)nn1,77.2%,1 (inactive),0 (inactive),0 (inactive),0.243 (inactive),0.278 (inactive),0.5 (active)
Nc1ncnc2c1ncn2C[C@@H](O)[C@@H](O)C(=O)O,63.7%,0 (inactive),0 (inactive),0 (inactive),0.1 (inactive),0.189 (inactive),0.222 (inactive)
Cc1cccnc1NC(=O)c1cccc(OCc2c(C)noc2C)c1,114%,0 (inactive),0 (inactive),0 (inactive),0.0909 (inactive),0.15 (inactive),0.127 (inactive)

Compound,XTT viability [1],phenotypic severity score ([2]; 24 h),phenotypic severity score ([2]; 48 h),phenotypic severity score ([2]; 72 h),drug effect ([3]; 24 h),drug effect ([3]; 48 h),drug effect ([3]; 72 h)
COc1cccc(OC)c1C(=O)Nc1ccc(Cl)c(-c2nc3ccccc3s2)c1,108%,2 (active),2 (active),2 (active),0.4 (inactive),0.5 (active),0.625 (active)
O=C(NCCc1ccccc1)c1cc(-c2cccnc2)cnc1NCC1CC1,85.9%,0 (inactive),2 (active),0 (inactive),0.2 (inactive),0.514 (active),0.576 (active)
CN(C)c1cc(NC(=O)Nc2ccccc2)c2ccccc2n1,-13.7%,1 (inactive),0 (inactive),0 (inactive),0.182 (inactive),0.35 (inactive),0.455 (inactive)
CNc1cc(C)nc(C2CN(C(=O)c3n[nH]c4ccccc34)CCO2)c1 (configuration not stated),123%,0 (inactive),0 (inactive),0 (inactive),0.158 (inactive),0.167 (inactive),0.125 (inactive)
Cc1cccc(Cn2ccc(NC(=O)c3ccc4c(c3)OCO4)n2)c1,93.2%,0 (inactive),0 (inactive),0 (inactive),0.0556 (inactive),0.125 (inactive),< 0 (inactive)
CCOc1ccc(-c2nc(NC(=O)CS(=O)(=O)c3ccccc3)sc2C)cc1,61.8%,0 (inactive),0 (inactive),1 (inactive),0.1 (inactive),0.0811 (inactive),0.111 (inactive)
O=C(c1cc2ccccc2o1)N1CCN(Cc2ccc3c(c2)OCO3)CC1,110%,0 (inactive),0 (inactive),0 (inactive),0.182 (inactive),0.15 (inactive),0.236 (inactive)
CC1(COc2ccc(N3CCC(Oc4ccc(OC(F)(F)F)cc4)CC3)cc2)Cn2cc([N+](=O)[O-])nc2O1 (configuration not stated),110%,0 (inactive),0 (inactive),0 (inactive),0.158 (inactive),0.111 (inactive),0.0625 (inactive)
COc1cccc(CC(=O)N2CCC(n3c(C)nc4ccc(F)cc43)CC2)c1,116%,1 (inactive),1 (inactive),1 (inactive),0.1 (inactive),0.405 (inactive),0.394 (inactive)
c1ccc(Oc2ccc(-c3cncc(-c4ccc5[nH]ccc5c4)n3)cc2)cc1,3.06%,0 (inactive),0 (inactive),2 (active),0.6 (active),1 (active),1 (active)
CCc1ccccc1-n1c(C)cn2c3c(=O)n(C(C(=O)OC)C(C)C)c(=O)n(C)c3nc12 (configuration not stated),108%,1 (inactive),0 (inactive),0 (inactive),0.15 (inactive),0.405 (inactive),0.636 (active)
Cc1nn2c(O)c3c(nc2c1-c1ccc(F)cc1)CCCC3,113%,0 (inactive),0 (inactive),0 (inactive),0.409 (inactive),0.45 (inactive),0.509 (active)
Cc1ccc(NC(=O)c2nc[nH]c2C(=O)Nc2nc3ccccc3[nH]2)c(C)c1,50.8%,3 (active),4 (active),4 (active),0.273 (inactive),0.4 (inactive),0.278 (inactive)
COc1ccc(OC)c(NCc2ccc3nc(N)nc(N)c3c2Cl)c1,109%,0 (inactive),2 (active),0 (inactive),< 0 (inactive),0.05 (inactive),0.278 (inactive)
COc1ccc(OC(C)C(=O)Nc2ccc(Cl)cc2C)cc1 (configuration not stated),97.2%,0 (inactive),0 (inactive),0 (inactive),0.182 (inactive),0.35 (inactive),0.345 (inactive)
CCc1ccc(C(NCc2nc(N)nc(N(C)C)n2)C(C)C)cc1 (configuration not stated),99.2%,0 (inactive),0 (inactive),0 (inactive),< 0 (inactive),< 0 (inactive),0.111 (inactive)
N#Cc1ccc(-c2cnc(N)c(-c3ccc(C(N)=O)cc3)n2)cc1,113%,2 (active),2 (active),4 (active),0.027 (inactive),0.333 (inactive),0.5 (active)
c1cc(C2=NCCN2)cc(-c2cc(-c3ccc(C4=NCCN4)cc3)no2)c1,115%,0 (inactive),0 (inactive),0 (inactive),0.1 (inactive),0.111 (inactive),0.125 (inactive)
FC(F)(F)c1ccc(N(c2cccnc2)C2CCN(c3ccc(C(F)(F)F)cn3)CC2)cc1,77.5%,0 (inactive),0 (inactive),1 (inactive),0.2 (inactive),0.222 (inactive),0.312 (inactive)
CCN(CC)CCCN1CCN(C(=O)c2cccc(-c3noc(C(F)(F)F)n3)c2)CC1,97.3%,0 (inactive),0 (inactive),1 (inactive),0.2 (inactive),0.111 (inactive),0.25 (inactive)
